Assay outcomes from PubChem.
HP1b chromo inh – blocks HP1-beta chromodomain binding to methylated histone tails; AID 540317; hit rate 0.56% among 390,000; AlphaScreen HP1-beta / biotin-H3K9me3 peptide binding; P83916; Potency, µM (series often up to 114 µM), usual class: inhibitors; further: nearly all actives have a fitted effect of over 70% in size
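AlphaScreen: HP1-beta (50 nM) preformed 30 min with biotin-H3(1-18)K9me3 peptide (50 nM) in PBS pH 7.4, 0.01% Tween-20. Compound added for 30 min at RT, then streptavidin donor/nickel chelate acceptor beads (10 ug/mL) for 30 min.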
JMJD2A Tudor inh – inhibitors of human JMJD2A Tudor domain; O75164; AlphaScreen JMJD2A-Tudor / H3K4me3 peptide binding; Potency, µM (highest dose often 114 µM), most hits filed as inhibitors; hit rate 4.4% among 390,000; AID 504339; further: nearly all actives have a fitted effect of over 50% in size
Target sequence (O75164 whole entry, looked up, the tested form may be a part): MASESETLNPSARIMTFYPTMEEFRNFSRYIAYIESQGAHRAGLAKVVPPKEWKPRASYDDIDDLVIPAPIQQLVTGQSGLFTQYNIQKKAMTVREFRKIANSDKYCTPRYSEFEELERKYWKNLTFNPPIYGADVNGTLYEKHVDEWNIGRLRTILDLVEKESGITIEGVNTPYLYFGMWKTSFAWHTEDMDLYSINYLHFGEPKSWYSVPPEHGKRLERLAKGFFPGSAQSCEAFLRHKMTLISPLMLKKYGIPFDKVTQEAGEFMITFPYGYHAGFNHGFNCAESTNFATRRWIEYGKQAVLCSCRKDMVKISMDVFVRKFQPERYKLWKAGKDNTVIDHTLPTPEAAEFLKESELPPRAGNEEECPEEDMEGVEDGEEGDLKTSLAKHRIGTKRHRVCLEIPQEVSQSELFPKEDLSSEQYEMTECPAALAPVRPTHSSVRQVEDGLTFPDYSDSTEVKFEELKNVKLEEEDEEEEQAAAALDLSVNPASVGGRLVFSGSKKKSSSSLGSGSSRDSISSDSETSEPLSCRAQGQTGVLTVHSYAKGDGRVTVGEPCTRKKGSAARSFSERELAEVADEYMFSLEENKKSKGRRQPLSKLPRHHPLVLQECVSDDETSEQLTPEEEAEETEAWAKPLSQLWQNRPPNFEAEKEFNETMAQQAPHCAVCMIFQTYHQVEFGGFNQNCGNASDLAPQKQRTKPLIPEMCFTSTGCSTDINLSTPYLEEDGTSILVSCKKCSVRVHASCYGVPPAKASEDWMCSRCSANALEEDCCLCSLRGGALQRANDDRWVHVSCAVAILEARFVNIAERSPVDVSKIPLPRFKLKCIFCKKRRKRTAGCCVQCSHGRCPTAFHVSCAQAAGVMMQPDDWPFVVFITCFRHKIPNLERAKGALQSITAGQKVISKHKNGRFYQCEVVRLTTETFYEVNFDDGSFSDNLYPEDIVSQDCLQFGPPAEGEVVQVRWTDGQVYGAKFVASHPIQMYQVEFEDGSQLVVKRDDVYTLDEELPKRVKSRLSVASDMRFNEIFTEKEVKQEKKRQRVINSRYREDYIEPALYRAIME
L3MBTL1 inh – blocks human L3MBTL1; Q9Y468; AlphaScreen L3MBTL1–H3K9me1 peptide binding; Potency, µM (top dose mostly 57.1 µM), most hits filed as inhibitors; hit rate 0.66% among 230,000; AID 485360; further: nearly all actives have a fitted effect of over 60% in size
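L3MBTL1 50 nM + b-AHA-H3(1-15)K9me1 75 nM, 30 min RT; compound added, 30 min RT; streptavidin donor/Ni-chelate acceptor beads 10 ug/mL each final, 30 min RT dark; AlphaScreen read.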
G9a inh – inhibitors of human histone lysine methyltransferase G9a | Q96KQ7 | G9a H3K9 monomethylation, AlphaScreen, 2 h | Potency, µM (highest dose often 102 µM), hits mostly inhibitors | hit rate 8.8% among 350,000; further: nearly all actives have a fitted effect of over 75% in size
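Methyltransferase reactions run at room temperature for 2 h (20 nM enzyme, 500 nM biotin-H3K9 peptide, 20 uM SAM) after a 15 min compound preincubation; product detected by AlphaScreen beads and anti-H3K9me1 antibody.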
BAZ2B block – blocks human BAZ2B; Q9UIF8; AlphaScreen BAZ2B-H3K14Ac peptide displacement; Potency, µM (doses to about 114 µM), actives largely listed as inhibitors; hit rate 4.4% among 360,000; further: nearly all actives have a fitted effect of over 60% in size
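Compounds, titrated to a top concentration of 110 uM, were incubated 30 min at room temperature with preformed BAZ2B/acetyl-K14 H3 peptide complex (50 nM each). Proximity signal was measured by AlphaScreen after 20 min with beads.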
Each line names hits and unclear results; the compound was inactive in the other large screens. Rows were chosen to be rich in hits. Some 11% of all compounds tested hit in one or more screens of this group. The call rests on the fitted dose curve; in most records, active means well fitted inhibition curve with a large enough effect; inconclusive means small, poorly fitted or top-dose-only effect; inactive means no such curve, though single readings can be large or run the other way.

CCOC(=O)c1ccc(S(=O)(=O)NCCN(CC)CC)cc1	G9a inh inconclusive
COCCN(Cc1nnc(-c2cccs2)o1)C(=O)CN1C(=O)NC2(CCCCC2)C1=O	none (no result: G9a inh, BAZ2B block)
CC(C)NS(=O)(=O)c1ccc(CCC(=O)Nc2cc(Cl)ccc2Oc2ccccc2)cc1	none (no result: L3MBTL1 inh)
CC(=O)Oc1ccc(N2C(=O)[C@@H]3[C@H](C2=O)[C@H]2c4ccccc4C=NN2[C@@H]3C(C)=O)cc1	G9a inh inconclusive
CC(NC(=O)COc1ccc(-c2nnco2)cc1)c1ccc(Cl)cc1Cl (centres undefined)	G9a inh 45µM
Cc1ccc(S(=O)(=O)N2CCN(c3nc(-c4cccs4)nc4cccnc34)CC2)cc1	none (no result: L3MBTL1 inh, G9a inh, BAZ2B block)
CCc1nn(Cc2c(C)cc(C)cc2C)c(=O)c2cc3cc(C)ccc3n12	none (no result: L3MBTL1 inh)
CC1(C)Cc2c(C#N)c(NCC3CCCO3)nc(-c3ccco3)c2CO1 (centres undefined)	G9a inh 10µM
CC(/C=C1\SC(=S)N(c2ccc(C(=O)O)cc2)C1=O)=C\c1ccccc1	HP1b chromo inh inconclusive, JMJD2A Tudor inh 44.7µM, G9a inh 31.6µM, BAZ2B block 22.4µM (no result: L3MBTL1 inh)
CSc1cccc(NC(=O)CN2CCN(Cc3ccccc3C)S2(=O)=O)c1	none (no result: L3MBTL1 inh)
CCOc1nc(Nc2ccc(OC)c(Cl)c2)nc(N2CCN(c3ccc(OC)cc3)CC2)n1	HP1b chromo inh inconclusive, JMJD2A Tudor inh 35.5µM, G9a inh 11.2µM, BAZ2B block 11.2µM (no result: L3MBTL1 inh)
CC(Oc1cccc(Cl)c1)C(=O)N(C)CC(=O)Nc1ccc(N2CCOCC2)cc1 (centres undefined)	G9a inh 40µM
Cc1cc(N2O[C@H]3C=C[C@@H]2C3)no1	JMJD2A Tudor inh 79µM (no result: G9a inh, BAZ2B block)
O=C1N[C@@H](Cc2ccccc2)C(=O)N2CCCC12 (some centres undefined)	none (no result: BAZ2B block)
Cc1nn(-c2ccc(Cl)cc2)c2[nH]c(CCl)cc(=O)c12	JMJD2A Tudor inh 79µM, G9a inh inconclusive (no result: L3MBTL1 inh)
C=CCn1c(Cc2nc3ccc(Cl)cc3[nH]2)n[nH]c1=S	JMJD2A Tudor inh inconclusive, G9a inh inconclusive, BAZ2B block inconclusive (no result: L3MBTL1 inh)
O=C(NCCO)Nc1ccc2nc(-c3ccco3)c(-c3ccco3)nc2c1	L3MBTL1 inh 0.71µM, BAZ2B block 3.2µM (no result: HP1b chromo inh, JMJD2A Tudor inh, G9a inh)
COC(=O)c1ccc2c(=O)n(-c3ccc(OC)cc3)c(=S)[nH]c2c1	none
Cc1ccc(N2C(=O)[C@@H]3[C@H](C2=O)[C@H]2C=CC=NN2[C@@H]3C(=O)Nc2ccccc2)cc1	G9a inh 7.08µM
COc1ccc(S(=O)(=O)N2CCOCC2)cc1NC(=O)c1ccc(=O)[nH]c1	none
C#CCOCCOCCOCCNc1nc(N2CCN(C(=O)Cn3cc(CC(C)O)nn3)CC2)nc(N2CCN(C(=O)[C@H](C)n3cc(CCCN=C(N)N)nn3)CC2)n1 (some centres undefined)	JMJD2A Tudor inh 44.7µM, G9a inh 7.08µM, BAZ2B block 79.4µM
CC1(C)C=C2C(=NN(c3ccccc3)C(N)=C2C#N)CO1	G9a inh 6.31µM
Cc1ccc(OCCn2ccnc2)c(C)c1	G9a inh 70.8µM (no result: L3MBTL1 inh)
CCOc1cccc2cc(-c3nc4sc5c(c4c(=O)[nH]3)CCC(C(C)(C)C)C5)c(=O)oc12 (centres undefined)	none (no result: L3MBTL1 inh)
O=C(C1=C(O)C(=O)N(CC2CCCO2)C1c1cccc(Cl)c1)c1ccco1 (centres undefined)	G9a inh inconclusive (no result: L3MBTL1 inh)
Cc1nnc(SC(C)C(=O)Nc2ccc(N3CCOCC3)cc2)n1Cc1ccccc1 (centres undefined)	G9a inh 71µM
O=C(CNC(=O)c1cc(Cl)cc([N+](=O)[O-])c1)NC1CC1	none (no result: G9a inh, BAZ2B block)
CN(C)c1ccc(C=c2c3cc(O)ccc3n3c2cc(-c2ccccc2)[n+]3C)cc1	HP1b chromo inh 50µM, JMJD2A Tudor inh 25µM (no result: L3MBTL1 inh, G9a inh, BAZ2B block)
c1ccc2c(CN3CCCCC3)csc2c1	none
COc1cc(/C=C/C(=O)c2ccc(NS(=O)(=O)c3ccc(C)cc3)cc2)cc(OC)c1O	HP1b chromo inh inconclusive, G9a inh 40µM, BAZ2B block inconclusive
CCOc1ccccc1NC(=O)CN1C(=O)CC(c2ccc(OC)c(OC)c2)Sc2ccccc21 (centres undefined)	G9a inh inconclusive (no result: L3MBTL1 inh)
Cc1ccc(CN2C(=O)N/C(=C\c3ccc(-c4ccc(C(=O)O)cc4C)o3)C2=O)cc1	JMJD2A Tudor inh inconclusive, L3MBTL1 inh inconclusive, G9a inh 39.8µM, BAZ2B block 39.8µM
CCN1C(=O)C2CCCCN2c2ccc(C(=O)NCCOC)cc21 (centres undefined)	G9a inh 79µM (no result: L3MBTL1 inh)
Nc1ccccc1NC(=O)CCn1c(=S)[nH]c2ccccc2c1=O	G9a inh 45µM (no result: L3MBTL1 inh)
COc1ccc(CN2C(=O)c3cccnc3C2O)cc1 (centres undefined)	JMJD2A Tudor inh inconclusive, G9a inh inconclusive, BAZ2B block 40µM (no result: L3MBTL1 inh)
Cn1ccc2cc3c(cc21)CCN3C(=O)Nc1cccnc1	JMJD2A Tudor inh 79µM, G9a inh 9.5µM, BAZ2B block inconclusive
COc1ccc(Nc2nnc(-c3ccc(C)c(S(N)(=O)=O)c3)c3ccccc23)cc1	JMJD2A Tudor inh inconclusive (no result: L3MBTL1 inh)
C#CCOCCOCCOCCNc1nc(N2CCN(C(=O)Cn3cc(CCCCN)nn3)CC2)nc(N2CCN(C(=O)[C@H](C)n3cc(CCCN=C(N)N)nn3)CC2)n1	G9a inh 28.2µM, BAZ2B block inconclusive (no result: HP1b chromo inh, JMJD2A Tudor inh)
O=c1c2c3n(c(=S)nc2[nH]n1-c1ccccc1)CCCCC3	G9a inh 50.1µM, BAZ2B block inconclusive (no result: L3MBTL1 inh)
CCCN(Cc1cc2cccc(C)c2[nH]c1=O)C(=O)c1cccc(Cl)c1	none (no result: L3MBTL1 inh)
CC(C)(C)S(=O)(=O)c1cnc(-c2ccccn2)nc1N	JMJD2A Tudor inh inconclusive, BAZ2B block 79µM (no result: G9a inh)
COc1ccc(CN2CCNC(=O)C2CC(=O)NCCc2cnccn2)cc1C (centres undefined)	G9a inh 79µM (no result: L3MBTL1 inh)
CCOC(=O)c1c(C)n(C(=O)c2ccco2)c(=O)n1C(=O)c1ccco1	G9a inh 56.2µM
CC(NCC1(N2CCOCC2)CCCCC1)C(=O)N1CCc2ccccc21 (centres undefined)	HP1b chromo inh inconclusive, JMJD2A Tudor inh 2.82µM, G9a inh inconclusive, BAZ2B block 39.8µM (no result: L3MBTL1 inh)
Nc1c(C(=O)NCc2ccccc2)nnn1Cc1cccc(Br)c1	none (no result: L3MBTL1 inh)
CCOC(=O)c1c(/N=C/c2ccc(C)cc2O)sc2c1CCC2	G9a inh 45µM, BAZ2B block inconclusive
COc1ccc(NC(=O)CSc2nc(-c3ccco3)nc3cc(=O)[nH]n23)cc1	BAZ2B block 79µM (no result: L3MBTL1 inh)
Cc1ccc(S(=O)(=O)NCC(=O)N(CC(=O)NC(C)(C)C)Cc2ccc3c(c2)OCO3)cc1	HP1b chromo inh inconclusive (no result: L3MBTL1 inh)
NC(=O)C[n+]1cccc(C(=O)Nc2ccccc2)c1	G9a inh 50µM
CCNc1nc(NC(C)C)nc(N(C#N)CCOc2ccccc2)n1	G9a inh 13µM (no result: L3MBTL1 inh)
COc1cc(OC)c(Nc2cc(C)nc3nc(C)nn23)cc1Cl	G9a inh inconclusive
COC(=O)CSc1nnc([C@H](Cc2ccccc2)NC(=O)OC(C)(C)C)o1	none
CCCCn1c(N)c(N(CC(C)C)C(=O)c2ccc(-c3ccc([N+](=O)[O-])cc3)o2)c(=O)[nH]c1=O	G9a inh 40µM
CCCC(=O)Nc1ccc2nn(-c3ccc(CC)cc3)nc2c1	G9a inh inconclusive (no result: L3MBTL1 inh)
CCOC(=O)c1c(NC(=O)CSc2cn(CCNC(=O)c3ccc(OC)c(OC)c3)c3ccccc23)sc2c1CCCC2	none (no result: L3MBTL1 inh)
